Source: article PMC4336329 (PLoS ONE, 2015)
Out of some 310,000 compounds screened, about 14,000 (4.5%) showed an effect of 50% or more. Effects have a minus sign here. What follows is part of a selection rich in strong results, with near analogues and random picks from the rest.

Each molecule was assayed against human ether-à-go-go-related gene (hERG) potassium channel (human, UniProt Q12809) (assay: primary screen, population patch clamp on CHO cells stably expressing hERG; higher = less effect of the substance).
Procedure: Briefly, Chinese hamster ovary (CHO) cells stably expressing the hERG channel were dislodged from tissue culture flasks and dispensed into PPC plates. […] During the recording, background leak currents were estimated by a 100 ms step to -80 mV from an initial holding potential of -70 mV and subtracted from the subsequent current measurement. The campaign was conducted in two phases using slight differences in recording protocol. In the first phase, the initial voltage pulse used a 100 ms step to -30 mV from a holding potential of -70 mV, a 2 s conditioning step to +25 mV, and a 2 s test step to -30 mV. During the second phase of the screen, the potential during the conditioning step was raised to +45 mV. In both phases of the campaign, a secondary voltage pulse was applied using the same parameters as the second phase initial pulse. The initial and secondary pulses were applied in the absence of compound, and upon application of 1 μM and 10 μM test concentrations. […]
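Also: peak tail current of the secondary pulse compared with the same well before compound.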

Sequence of human ether-à-go-go-related gene (hERG) potassium channel (Q12809 whole entry, looked up): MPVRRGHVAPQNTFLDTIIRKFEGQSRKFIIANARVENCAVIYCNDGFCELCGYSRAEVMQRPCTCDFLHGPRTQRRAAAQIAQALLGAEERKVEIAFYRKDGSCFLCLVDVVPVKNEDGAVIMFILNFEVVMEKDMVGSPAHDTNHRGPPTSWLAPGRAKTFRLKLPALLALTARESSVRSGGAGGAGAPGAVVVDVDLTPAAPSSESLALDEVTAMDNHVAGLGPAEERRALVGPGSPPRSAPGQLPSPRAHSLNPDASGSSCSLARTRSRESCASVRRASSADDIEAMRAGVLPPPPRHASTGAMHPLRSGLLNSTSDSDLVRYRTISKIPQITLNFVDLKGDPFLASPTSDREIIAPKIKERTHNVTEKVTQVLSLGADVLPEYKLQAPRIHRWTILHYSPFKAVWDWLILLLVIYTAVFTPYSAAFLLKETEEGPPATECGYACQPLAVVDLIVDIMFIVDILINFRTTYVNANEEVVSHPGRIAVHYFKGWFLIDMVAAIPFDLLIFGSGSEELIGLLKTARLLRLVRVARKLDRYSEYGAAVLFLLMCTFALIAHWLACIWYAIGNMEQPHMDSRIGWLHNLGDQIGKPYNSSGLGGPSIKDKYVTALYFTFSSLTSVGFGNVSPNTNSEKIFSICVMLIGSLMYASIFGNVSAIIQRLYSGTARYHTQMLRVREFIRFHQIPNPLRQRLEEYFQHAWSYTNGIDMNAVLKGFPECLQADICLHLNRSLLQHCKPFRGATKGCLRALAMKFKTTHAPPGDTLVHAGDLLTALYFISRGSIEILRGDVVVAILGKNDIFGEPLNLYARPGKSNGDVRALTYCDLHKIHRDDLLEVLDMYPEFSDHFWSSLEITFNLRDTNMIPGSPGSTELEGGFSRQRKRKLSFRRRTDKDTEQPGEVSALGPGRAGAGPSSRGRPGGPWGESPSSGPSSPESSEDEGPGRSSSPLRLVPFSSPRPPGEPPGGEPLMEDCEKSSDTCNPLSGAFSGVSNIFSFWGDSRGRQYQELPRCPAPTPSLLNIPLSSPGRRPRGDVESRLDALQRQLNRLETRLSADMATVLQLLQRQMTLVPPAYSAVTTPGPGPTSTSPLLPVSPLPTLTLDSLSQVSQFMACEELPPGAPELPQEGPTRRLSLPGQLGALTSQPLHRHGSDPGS

SMILES | hERG current change (%, negative = inhibition) at 10uM [%]
COc1cc(C(=O)OCC(=O)Nc2cccc(S(=O)(=O)N3CCOCC3)c2)ccc1OCC(C)C | 18.3
Cc1ccc(CSc2nc3sc(C)c(C)c3c(=O)n2Cc2ccco2)cc1 | -6.19
COCCCNC(=O)c1ccc(CS(=O)(=O)c2ccc(OC)cc2)o1 | 5.86
CC1Cc2ccccc2N1C(=O)CSc1nc2c(c(=O)n(C)c(=O)n2C)n1Cc1ccccc1 (stereo not shown) | -33.7
O=C(O)C1CCCCC1C(=O)Nc1ccccc1Cl (stereo not shown) | 15.1
CC1CC(C)CN(C(=O)CCCn2c(=S)[nH]c3ccccc3c2=O)C1 (stereo not shown) | -3.01
CC(C)n1c(N2CCN(C(=O)NCc3ccccc3)CC2)nc2ccccc21 | -59.2
O=[N+]([O-])c1ccc(/C=N/Nc2nc(-c3ccccc3)c3cc(Br)ccc3n2)o1 | -4.84
CCc1nc(NCCN2CCOCC2)c(C#N)c2c1CCCC2 | -37.2
Cc1cccc(OCC(=O)N2CCN(Cc3ccc([N+](=O)[O-])cc3)CC2)c1.O=C(O)C(=O)O | -73
CCCn1c(C)c(C(=O)OCC)c(O)c(-c2ccccc2)c1=O | 19.5
Cc1ccnc(NC(=O)c2ccc(Cl)c(NC(=O)C(C)Oc3ccccc3)c2)c1 (stereo not shown) | 1.41
COCCc1nn2c(=O)cc(COC(=O)c3cc(OC)c(OC)c(OC)c3)nc2s1 | -22.6
CCOC(=O)C1(Cc2cccc(F)c2)CCN(Cc2ccon2)CC1 | 3.48
CC1CCN(CC(O)COc2cccc(F)c2)CC1 (stereo not shown) | -24.8
Cc1ccc(-n2ncc3c2CC(C)(C)CC3NC(=O)CCc2ccncc2)cc1 (stereo not shown) | -72.2
O=S1(=O)N=C(N/N=C/c2ccco2)c2ccccc21 | 13.1
O=C(O)c1cccc(NC2=Nc3cccc4cccc2c34)c1 | 14.3
Cc1nn(C)c(C)c1S(=O)(=O)N(CC(=O)NCCCN1CC(C)CC(C)C1)c1ccc(C(C)C)cc1 (stereo not shown) | -66.4
COc1ccc(OC)c(N2CC(O)(c3cccs3)[N+]3=C2SCCC3)c1.[Br-] (stereo not shown) | -50.5
O=C(NCCc1cn[nH]c1)C1CCC(=O)N(CCc2cccc(F)c2)C1 (stereo not shown) | 25.1
CCCCCCn1c(N2CCN(c3ccccc3)CC2)nc2c1c(=O)[nH]c(=O)n2C | -32.6
Nc1ncn[nH]1 | 13.5

SMILES | hERG current change (%, negative = inhibition) at 10uM [%]
Cc1ccccc1N1CCN(S(=O)(=O)c2ccc3ccccc3c2)CC1 | 9.64
O=C(NC(=S)N1CCN(c2ccc([N+](=O)[O-])cc2)CC1)c1ccccc1Cl | -39.8
Cc1[nH]c2c(C(F)(F)F)cccc2c1CCN.Cl | -1.49
O=C(c1ccsc1)N1CCCC(N2CCN(c3cccc(C(F)(F)F)c3)CC2)C1 (stereo not shown) | -64.2
CCOCC(=O)Nc1ccc2c(c1)OCCO2 | 19.6
CCOc1ccc2nc(N(CCN(C)C)C(=O)/C=C/c3cccs3)sc2c1.Cl | 4.24
CCOC(=O)N1CCN(C(=O)C2CCN(S(=O)(=O)c3ccc(F)cc3)CC2)CC1 | -19.3
COc1ccc2[nH]c(=O)c(CN(CCN(C)C)C(=O)NCc3ccccc3)cc2c1 | 9.31
COc1cc(/C=N/NC(=O)c2nnn(-c3nonc3N)c2C(C)C)ccc1O | -2.72
COc1ccc(CCNC(=O)c2ccc(Cl)c(S(=O)(=O)N3CCCC3)c2)cc1 | -56.6
CCOc1ccc(S(=O)(=O)NCCc2cn3ccccc3n2)cc1 | -11
C/C=C/c1ccc(OCCN2CCc3ccccc3C2)c(OC)c1 | -77.7
O=C(CNC(=O)c1ccco1)OCC(=O)c1ccc([N+](=O)[O-])cc1 | 11.9
CCOc1ccc(Nc2nc(N)nc(CSC(=S)N3CCN(c4ccccc4)CC3)n2)cc1 | 17.2
COc1cc(OC)cc(C(=O)OCCNC(=O)Cn2cnc3c2c(=O)n(C)c(=O)n3C)c1 | 0.82
Cc1ccc(CC(=O)N2CCN(C(=O)c3ccco3)CC2)cc1 | -7.76
COc1ccc(NC(=O)/C(=C\c2ccccc2)NC(=O)c2ccco2)cc1 | 0.0276
CC1CCCCN1CCNC(=O)C1CC(=O)N(c2ccc(F)c(Cl)c2)C1 (stereo not shown) | -56.9
COc1ccc(Cn2c(=S)[nH]c3cc(C(=O)N4CCCCC4)ccc3c2=O)cc1 | 13.3
COc1ccc(S(=O)(=O)NCc2cccnc2)cc1NC(=O)c1ccccc1 | -3.99
Cc1cccc(N2CCc3c2nc2ccccc2c3N)c1.Cl | -61.9
COc1cccc(CN2CCC(N(CCc3ccccc3)Cc3ccccc3)CC2)c1OC.O=C(O)C(=O)O | -60.3
Cn1cccc1C(=O)c1cccc([N+](=O)[O-])c1 | -52.9

SMILES | hERG current change (%, negative = inhibition) at 10uM [%]
c1ccc(Cc2noc(CN3CCCN(C4Cc5ccccc5C4)CC3)n2)cc1 | -80
CN(C)C(=O)CCC(=O)N1CCCC(N2CCN(c3cccc(C(F)(F)F)c3)CC2)C1 (stereo not shown) | -12.3
CCC1CCCCN1CC(=O)Nc1cc(C)nn1-c1nc(C)cc(C)n1 (stereo not shown) | -58.8
CC1CCN(c2ccc3nnc(CCC(=O)N4CCN(c5ccc(F)cc5)CC4)n3n2)CC1 | -66.2
COc1ccc(C(NC(=O)CN2CCCCCC2)c2ccc(OC)cc2)cc1 | -65.9
COCCn1c(-c2ccc(Cl)cc2Cl)nc2c(c(=O)c3ccccc3n2C)c1=O | -8.66
CCn1cc(C(=O)NC(=S)Nc2ccccc2Br)cn1 | 3.21
O=C(NCc1ccc2c(c1)OCO2)C1CCCN1C(=O)Nc1ccc(Cl)cc1 (stereo not shown) | -17.4
Cc1ccc(-c2cnc(SCC(=O)N3CCCc4ccccc43)n2C)cc1 | -50.8
CCN1CCN(c2nc3ccccc3nc2NS(=O)(=O)c2ccc(NC(C)=O)cc2)CC1 | 5.21
CCOC(=O)N1CCN(C(=O)COc2ccc([N+](=O)[O-])cc2)CC1 | -43
O=C(NCc1ccccc1)C(C(=O)c1ccc(F)cc1)n1ccccc1=O (stereo not shown) | -0.0984
O=C(C(c1ccccc1)c1ccccc1)N1CCN(CCN2C(=O)c3cccc4cccc(c34)C2=O)CC1 | -4.74
COCC(=O)N1CCC(Oc2ccc(C(=O)NC3Cc4ccccc4C3)cc2)CC1 | -3.57
CCCC(=O)c1ccc(N2CCCCC2)c(F)c1 | 10.5
CN1C(C(=O)NCc2ccco2)CC2Cn3c(nc4cc5ccccc5cc43)C21 (stereo not shown) | -38.6
Nc1cc(-c2ccc(Cl)cc2)nn1S(=O)(=O)c1ccc(Cl)cc1 | 19.1
COc1cccc(NC(=O)COC(=O)CC(NC(N)=O)c2ccc(Cl)cc2)c1 (stereo not shown) | -2.18
COc1cccc(N2C(=O)CN(Cc3ccc(OC)c(OC)c3)C2=S)c1 | 17
COCCCNC(=O)Cn1nnc(-c2ccc(NC(=O)c3ccccc3F)cc2)n1 | -2.44
CC(C)[C@H](CN(N=O)[C@@H](Cc1ccccc1)CN(C)N=O)N(CCc1ccccc1)N=O.[Na+] | -0.676
COc1ccc(-c2nc3ccccc3c(=O)n2CCOc2cccc(C)c2C)cc1 | 15
Cn1c(N)c(C(=O)CNC2CCCCC2)c(=O)n(C)c1=O | 5.61

SMILES | hERG current change (%, negative = inhibition) at 10uM [%]
O=C(Nc1cccc([N+](=O)[O-])c1)C1COc2ccccc2O1 (stereo not shown) | -86.3
CCOC(=O)c1cc(C(=O)n2cc(Cl)cn2)nn1C | 10.6
CCN1CCN(C(=O)COc2cc(=O)n(CC)c3ccccc23)CC1 | -2.67
O=[N+]([O-])c1ccc(Cc2ccccn2)cc1 | -15.7
O=S(=O)(c1ccccc1)c1nc(-c2ccccc2)oc1NCCCN1CCOCC1 | -43.9
COc1ccc(C2Oc3ccccc3C3=C2C(c2cccs2)n2ncnc2N3)cc1 (stereo not shown) | -52.1
COc1ccc(/C=C/c2nc(-c3ccccc3O)n(-c3ccccc3)n2)cc1 | -2.17
CCN(CC)CCN(C(=O)c1ccc2c(c1)CCCC2)c1nc2ccc(F)cc2s1.Cl | -1.94
COc1ccc(NC(=O)N(CCO)Cc2cc3c(C)cc(C)cc3[nH]c2=O)cc1 | -15.3
NC(=O)[C@@H]1CCCN1Cc1nc(Cc2ccccc2Cl)no1 | 14.5
O=C(c1ccc2c(c1)N(Cc1ccccc1)CCS2)N1CCOCC1 | -29.7
CCc1ccccc1NC(=O)CN1CCN(C(=O)COc2ccccc2C#N)CC1 | -34.6
CC(C)CNS(=O)(=O)c1ccc(CCC(=O)N2CCN(Cc3ccc4c(c3)OCO4)CC2)cc1 | -54.4
CC(NC(=O)c1ccc([N+](=O)[O-])cc1Cl)C1CC2CCC1C2 (stereo not shown) | -58.2
COc1ccc(CNC(=O)c2cccc(-c3ccc(C)c4ccccc34)n2)cc1 | -24
CCCSc1nc2c(cnn2-c2ccc(F)cc2)c(=O)[nH]1 | 6.84
CC(C)CCN1CCC(n2nccc2NC(=O)C2CCOC2)CC1 (stereo not shown) | 15.3
Cc1ccc(N2CC(C(=O)OCC(=O)c3ccc([N+](=O)[O-])cc3)CC2=O)cc1 (stereo not shown) | -26.8
COc1ccc(C2CC(c3ccc(OC)cc3)n3nc(NC(=O)c4cccs4)nc3N2)cc1 (stereo not shown) | -13.9
CC1(C)Cc2nc(-c3ccccc3)nc(SCC(O)CO)c2CO1 (stereo not shown) | -15.8
CC(=O)Nc1ccc(C(=O)N2CCN(S(=O)(=O)c3ccc4c(c3)OCCCO4)CC2)cc1 | 5.45
Cc1cccc(/C(N)=N/OC(=O)c2ccc(Br)o2)c1 | 11.7
